# Reference: the supplement of paper PMC12636033
# ± gives the standard deviation of the averaged measurements. Over roughly 33,000 sequences, “E-score (rank enrichment, -0.5 to 0.5)” has its median near -0.0068; the highest 2% begin near 0.24. The sample holds the highest values, similar sequences and a random draw of the others, so the mix is not that of the screen.
# System: muMax20 (Max(13-93) K31hArg/K57hArg, M65Nle)
# Test: PBM 8-mer E-score (E-score (rank enrichment, -0.5 to 0.5)); higher = stronger preferential binding
# Procedure: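 Protein binding microarray (universal PBM chip covering all 10-mers in fixed probe flanks) with chemically synthesized human Max(13-93) bHLH-LZ analogs (not full-length Max) bearing noncanonical residues (hArg, Tha, Aib, Nle at 65) and aromatic Cys staples. Read-out per 8-mer (and its reverse complement): E-score (rank-based enrichment, -0.5 to 0.5) and Z-score of median probe intensity.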
row,Sequence,PBM 8-mer E-score
1,AAGCGAAC,-0.038 ± 0.12
2,AACCATTG,-0.0386 ± 0.14
3,CAACTAAG,0.0637 ± 0.092
4,CTTAGTAA,0.0409 ± 0.1
5,CATGTGGG,0.309 ± 0.033
6,ACGTGATA,0.33 ± 0.082
7,ATGGTAAC,0.26 ± 0.046
8,ATCATAAG,0.19 ± 0.028
9,GCACGTGA,0.392 ± 0.1
10,AATACATG,0.205 ± 0.015
11,AAAAGATG,0.263 ± 0.086
12,AAACACGC,0.198 ± 0.0045
13,AAAAAGGC,0.218 ± 0.093
14,ACACATAG,-0.0133 ± 0.049
15,CAGCTAAC,-0.15 ± 0.12
16,ATTAGTAC,0.0781 ± 0.08
17,CCTTTACC,0.023 ± 0.2
18,ATCTAGTA,-0.00587 ± 0.017
19,ATTATTAC,0.255 ± 0.028
20,ATATAAAA,0.317 ± 0.064
21,AGTATATG,0.145 ± 0.017
22,GACAATAA,0.216 ± 0.067
23,GCGAAATA,0.104 ± 0.11
24,CCTAATAA,0.103 ± 0.096
25,GCAGAGCA,-0.187 ± 0.06

row,Sequence,PBM 8-mer E-score
1,CTAACTCA,0.0355 ± 0.056
2,AATCAGCA,0.0143 ± 0.044
3,AACGGCAC,-0.107 ± 0.11
4,AAGGATAA,0.149 ± 0.041
5,AACCCCCA,-0.337 ± 0.0059
6,CGTAGTAA,0.104 ± 0.053
7,ACACGTGA,0.432 ± 0.055
8,GTAGTAGA,0.0328 ± 0.058
9,CGTACCCC,0.134 ± 0.012
10,AGTGTATC,0.123 ± 0.049
11,GTATGTGA,0.0146 ± 0.021
12,CCAGAAAC,-0.112 ± 0.092
13,AATATTAT,0.25 ± 0.026
14,ACGCCATA,0.0949 ± 0.073
15,GGAATTAA,0.1996 ± 0.0018
16,ATGTATTA,0.22 ± 0.012
17,AGGGGTAG,0.123 ± 0.011
18,ACCAGGTG,-0.184 ± 0.13
19,CCATATCA,0.0749 ± 0.018
20,AATTTATC,0.205 ± 0.02
21,AGACTAAT,-0.0591 ± 0.045
22,TACGTAGA,0.0117 ± 0.044
23,TATAATCA,0.247 ± 0.037
24,CTGTTACA,0.0334 ± 0.0084
25,CCTCGATC,-0.0647 ± 0.046

row,Sequence,PBM 8-mer E-score
1,CAATATTA,0.221 ± 0.056
2,AGCCCCTC,0.0302 ± 0.046
3,CGGCGGGA,-0.2043 ± 0.0015
4,AAACCGTC,-0.172 ± 0.074
5,TACATCAA,0.11 ± 0.093
6,GTTTAATA,0.218 ± 0.022
7,CATAAAAC,0.209 ± 0.058
8,AGTTCACC,-0.068 ± 0.0075
9,AACAATTG,0.131 ± 0.0086
10,AGGTTTCA,-0.031 ± 0.018
11,ATAATATC,0.257 ± 0.035
12,AAGACACA,0.1216 ± 0.00079
13,AGCCGCCG,-0.192 ± 0.18
14,ACACATAT,0.184 ± 0.053
15,CATGTTAC,0.123 ± 0.025
16,TATGATAA,0.181 ± 0.063
17,GACATCCC,-0.00641 ± 0.062
18,CGTTGGGA,-0.0152 ± 0.0038
19,GGAATAGA,0.0778 ± 0.075
20,ACGTTTGG,-0.00749 ± 0.048
21,CATGCGTA,0.259 ± 0.15
22,CCGCGAGG,-0.191 ± 0.082
23,ATATGTGG,0.261 ± 0.098
24,CCACGTCC,-0.0476 ± 0.004
25,AATAAAAA,0.266 ± 0.015

row,Sequence,PBM 8-mer E-score
1,ATTAACTC,0.173 ± 0.0096
2,TAATACTA,0.252 ± 0.0039
3,ATGTTGTA,0.284 ± 0.016
4,ACATGTCC,0.132 ± 0.091
5,CTAAAGAA,0.0925 ± 0.088
6,AATTAGTC,0.0746 ± 0.11
7,AATTGATA,0.232 ± 0.016
8,ATGTGTTG,0.225 ± 0.018
9,ACTATTAG,-0.0835 ± 0.051
10,CAGCCGAC,-0.22 ± 0.12
11,ACTTGATC,-0.00466 ± 0.064
12,AAACGCGT,0.0946 ± 0.058
13,ACTACACA,0.315 ± 0.053
14,ATATGGGG,0.0664 ± 0.016
15,CTATCAGC,0.0217 ± 0.00023
16,GAAAGGCC,-0.109 ± 0.036
17,GATTAAAC,0.134 ± 0.071
18,CGGTTCCA,-0.282 ± 0.0036
19,CATGCATG,0.3719 ± 0.0024
20,ACATATTG,0.11 ± 0.12
21,AACACCAA,0.239 ± 0.018
22,ATAAATTA,0.262 ± 0.08
23,CGAATTTC,0.0312 ± 0.1
24,AGAAATAA,0.259 ± 0.097
25,CACGTGAG,0.344 ± 0.11

row,Sequence,PBM 8-mer E-score
1,ATCAATTG,0.262 ± 0.073
2,TGTATACA,0.335 ± 0.051
3,GATTATAA,0.242 ± 0.016
4,ATTCGTGC,0.0424 ± 0.086
5,ATACCCGC,0.07 ± 0.0011
6,GACGTGAC,0.0637 ± 0.034
7,AAGCACGG,-0.0498 ± 0.039
8,CTTCTACC,0.00215 ± 0.038
9,TGTAGTAA,0.258 ± 0.033
10,ACAGAATG,0.088 ± 0.021
11,CATGGTCC,-0.136 ± 0.14
12,GATAAATA,0.149 ± 0.036
13,ACTCCTCT,-0.0496 ± 0.01
14,AAACGGGC,0.0187 ± 0.03
15,CAAACACG,0.292 ± 0.006
16,ATTGGATA,-0.0183 ± 0.031
17,CATCGCAA,0.0394 ± 0.039
18,CTAGGCGA,-0.155 ± 0.071
19,ATACTAAA,0.242 ± 0.038
20,AACGCGTA,0.0549 ± 0.11
21,GGCGGACA,-0.0909 ± 0.047
22,TCAATACA,0.18862 ± 0.00013
23,CTCCTAGC,-0.136 ± 0.081
24,AATAGAAC,0.0563 ± 0.077
25,ACCACGTC,0.0772 ± 0.1

row,Sequence,PBM 8-mer E-score
1,ACACGCGT,0.238 ± 0.014
2,ATATCGCG,0.0599 ± 0.043
3,CGACTGCC,-0.163 ± 0.0073
4,CTACTTTA,0.0793 ± 0.013
5,CCTAGCCG,-0.253 ± 0.052
6,CCGGTCGC,-0.276 ± 0.027
7,TTACATAA,0.24 ± 0.0072
8,CAGTGCAG,-0.189 ± 0.011
9,ATAAGGTC,0.218 ± 0.028
10,GCATAATA,0.239 ± 0.0054
11,AACGGCAA,0.112 ± 0.025
12,ATGATATA,0.266 ± 0.048
13,TTATATAA,0.274 ± 0.062
14,CGTGTATA,0.2 ± 0.044
15,GCATGTTA,0.116 ± 0.14
16,GAAAAATA,0.158 ± 0.027
17,ACTATTAT,0.204 ± 0.056
18,GATAATGA,-0.00519 ± 0.014
19,CGGTCCAG,-0.279 ± 0.069
20,ACGCTGAA,-0.171 ± 0.049
21,AAACTCCA,-0.0494 ± 0.085
22,TAAGATTA,0.129 ± 0.04
23,GCTTTTAA,0.00199 ± 0.15
24,ATAAATTG,0.157 ± 0.013
25,CAAGCATA,0.064995 ± 4.9e-05

row,Sequence,PBM 8-mer E-score
1,ACGCTAAG,-0.149 ± 0.038
2,CGTTACCA,0.124 ± 0.012
3,ATGTAATG,0.2252 ± 0.0016
4,AACAACAT,0.168 ± 0.037
5,AAGATAAC,0.172 ± 0.07
6,ATCATGTG,0.247 ± 0.12
7,ACACAAAA,0.208 ± 0.055
8,CTAGCGAA,-0.129 ± 0.063
9,ATCTACAA,0.126 ± 0.062
10,CACGCGTC,0.208 ± 0.048
11,CCTTTACA,0.173 ± 0.094
12,AAAAACGT,0.249 ± 0.0044
13,AAGGCCGC,-0.00405 ± 0.027
14,ATAGCGTA,-0.019 ± 0.055
15,CATTGCGG,-0.148 ± 0.13
16,ATGTAACA,0.244 ± 0.057
17,TACAATAA,0.33 ± 0.008
18,AGATATGA,0.028 ± 0.0086
19,CTATAATA,0.165 ± 0.0056
20,AAACGGCT,-0.0843 ± 0.069
21,ATATTGAG,0.0529 ± 0.069
22,CGCACTAG,-0.0251 ± 0.025
